The values that follow come from PubChem BioAssay AID589 (National Center for Advancing Translational Sciences (NCATS), 2007).

The campaign covered roughly 59,000 compounds. About 6,200 (11%) were called active. Not shown: some 9% with an inconclusive outcome. No stated cut-off is given here; in the data, active means max dye-equivalent concentration above about 10 nM; inconclusive means mostly about 1.1 nM to 9.6 nM; inactive means weaker than that. For the sample, actives were picked, then their nearest neighbours and some compounds at random.

A short description of this assay: qHTS Assay for Spectroscopic Profiling in 4-MU Spectral Region. Particulars: compound autofluorescence, 340/450 nm, 4-MU equivalents; active compounds read high. In outline:
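Intrinsic fluorescence at 340/450 nm (ex/em) was read after 15 min at room temperature in pH 8.0, 100 mM Tris. Each compound concentration expressed as 4-MU-equivalent concentration from a six-point 4-MU standard series on each plate.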
For `CCOC(=O)c1c(NC(=O)CCC(=O)NCc2ccco2)sc2c1CCCC2`, the max dye-equivalent concentration result is “inactive”.
The same measure for `O=C(CN(CC1CCCO1)C(=O)CNS(=O)(=O)c1ccccc1)NCc1ccccc1` (stereo unspecified): “inactive”; for `COC(=O)NC1(C(F)(F)F)NC(=O)N(C2CCCCC2)C1=O` (stereo unspecified): “inactive”; for `CC(C)c1cc(CN(C)C)c(O)c(C(C)(C)C)c1`: “inactive”.
For `Cn1c(-c2ccc(F)cc2)cnc1SCC(=O)NCc1ccco1` the value was “inactive”; for `CCOC(=O)c1cc2occc2n1CC(=O)NC1CCC(C)CC1` (stereo unspecified), “inactive”; for `CC(=O)c1c(N2CCOCC2)nc(=S)n(-c2cc(C)ccc2C)c1C`, “inactive”.
The same measure for `O=C(NCCc1ccccn1)c1ccc(COc2ccccc2)o1`: “inactive”; for `NC[C@@H]1O[C@H](O[C@@H]2[C@H](O[C@@H]3O[C@H](CO)[C@@H](COC[C@H]4O[C@@H](CN)[C@@H](O)[C@@H](O)[C@@H]4N)[C@@H]3O)[C@@H](O)[C@@H](N)C[C@H]2N)[C@@H](N)[C@H](O)[C@@H]1O`: “inactive”; for `CCc1ccc2oc(-c3ccc(N)cc3)nc2c1`: 120 nM (active).
On to `COC(=O)c1c(NC(=O)c2cccs2)sc2c1CCCC2`, for which the max dye-equivalent concentration is 90 nM (active).
The same measure for `O=C(Nc1ccc(-c2nnc(-c3ccccc3)o2)cc1)C1CCCO1` (stereo unspecified): “inactive”; for `CCCn1c(=O)c2[nH]c(-c3ccc(OCC(=O)NCCN)cc3)nc2n(CCC)c1=O`: “inactive”.
For `Cn1c(=O)n(C)c(=O)n(CC(=O)N2CCCCC2)c1=O` the value was “inactive”; for `CNC(=O)c1ccc2nc(NC(C)=O)sc2c1`, “inactive”.
Take `CCCCCn1c(SCCC(C)C)nc2c1c(=O)[nH]c(=O)n2C`: the max dye-equivalent concentration entry was “inactive”.
Regarding `CCC(=O)Nc1ccc(C(=O)CSc2nnc(CNc3ccc(Cl)cc3)o2)cc1OC`, the max dye-equivalent concentration entry is “inactive”.
The same measure for `O=C(Oc1ccc(-c2nc(-c3ccccn3)no2)cc1)c1ccccc1`: “inactive”.
Take `c1ccc(CCN2CCN=C2Cc2ccccc2)cc1`: the max dye-equivalent concentration entry was “inactive”.
For `O=C(NCc1ccccn1)c1c(O)c2c([nH]c1=O)CCCC2`, the max dye-equivalent concentration entry is “inactive”.
For `N#Cc1c(NC(=O)CSc2nc3ccccc3c(=O)n2Cc2ccco2)sc2c1CCCC2` the value was “inactive”.
Regarding `Cc1ccc(N2CCN(S(=O)(=O)N(C)C)CC2)cc1Cl`, the max dye-equivalent concentration result was “inactive”.
For `CCc1ccc(NC(=O)CSc2nnc(-c3cnccn3)n2Cc2ccco2)cc1` the value was “inactive”; for `CSc1ccc(S(=O)(=O)NCc2ccc(Cl)cc2)cc1`, “inactive”; for `Cn1c(C(=O)NCCN2CCc3ccccc3C2)cc2c(=O)[nH]c3ccccc3c21`, “inactive”.
Consider `CSc1cccc(NC(=O)CSc2ccccc2)c1`, for which the max dye-equivalent concentration result was “inactive”.
`c1ccc(-c2cc(-c3nnc4sc(-c5ccccn5)nn34)[nH]n2)cc1`: the max dye-equivalent concentration entry was “inactive”.
The same measure for `CN1CCc2[nH]nc(-c3n[nH]c4c3CN(C)CC4)c2C1`: “inactive”.
For `COC(=O)c1ccc(C2C3=C(Nc4nnnn42)c2ccccc2OC3)cc1` (stereo unspecified) the value was 59 nM (active); for `Cn1c(SCC(=O)Nc2cccc(NC(=O)c3cccs3)c2)nnc1-c1ccncc1`, “inactive”; for `CCCNS(=O)(=O)c1ccc(CCC(=O)NCc2cccnc2)cc1`, “inactive”.
For `O=C(c1ccco1)N1CCN(CC(=O)N(C2CCCCC2)C2CCS(=O)(=O)C2)CC1` (stereo unspecified) the value was “inactive”; for `O=C(C1=C(O)C(=O)N(Cc2ccccc2)C1c1cccnc1)c1ccco1` (stereo unspecified), “inactive”; for `COc1cccc(-c2cc3nc4c(c(N5CCC6(CC5)OCCO6)n3n2)CCCC4)c1`, 100 nM (active).
For `Cc1cc2ccccc2n2c(SCC(=O)N3CCN(C(=O)c4ccco4)CC3)nnc12`, the max dye-equivalent concentration entry is “inactive”.
`COC(=O)c1[nH]c2ccccc2c1NS(=O)(=O)c1ccc(OC)cc1OC`: the max dye-equivalent concentration result was “inactive”.
For `COc1ccc(Cl)cc1S(=O)(=O)Nc1cccc(C(=O)O)c1` the value was “inactive”; for `O=C(O)CN1C(=O)CC(Cc2ccccc2)C1=O` (stereo unspecified), “inactive”.
As to `Cc1ccc2nc(NCCCNC(=O)c3cnccn3)c(C#N)cc2c1`, the max dye-equivalent concentration was 160 nM (active).
The same measure for `CSc1nc(N)c(C#N)c(-c2ccccc2Cl)c1C#N`: “inactive”; for `O=C1c2ccccc2C(=O)N1CCc1nn[nH]n1`: “inactive”.
The same measure for `Cc1nc(CNS(=O)(=O)c2cccnc2)cs1`: “inactive”; for `N#CC(C(=O)c1ccc(S(=O)(=O)N2CCCCCC2)cc1)c1nc2ccccc2[nH]1` (stereo unspecified): 24 nM (active); for `Cc1cc(C)c2nc(SCCC#N)nc(C)c2c1`: “inactive”.
As to `CCS(=O)(=O)N1CCCC(C(=O)NCc2ccc(C)cc2)C1` (stereo unspecified), the max dye-equivalent concentration entry is “inactive”.
For `COc1ccc(CNc2ncncc2-c2ccccc2OC)c(OC)c1` the value was “inactive”; for `Cn1cc(-c2nc3cnc(N4CCNCC4)nc3n(CCC#N)c2=O)c2ccccc21`, “inactive”.
For `Cc1ccsc1CNn1cnnc1SCc1ccccc1F`, the max dye-equivalent concentration result is “inactive”.
With `O=C(CSc1nnc(-c2ccoc2)o1)N1CCOCC1`, the max dye-equivalent concentration entry is “inactive”.
For `Cc1nc(NC(=O)C23CCC(C)(C(=O)O2)C3(C)C)sc1C` (stereo unspecified) the value was “inactive”.
In the case of `O=C(CC1Nc2ccccc2NC1=O)Nc1ccccc1` (stereo unspecified), the max dye-equivalent concentration is 89 nM (active).
As to `COc1ccc(-c2c3c(=O)n(C)c(=O)n(C)c3cn2NC(C)=O)cc1`, the max dye-equivalent concentration was 2200 nM (active).
For `O=C(O)C1CCN(S(=O)(=O)N2CCOCC2)CC1` the value was “inactive”; for `Cc1ccccc1NC(=O)NCc1ccco1`, “inactive”.
For `Cc1cccc2nc(CNc3ccc(F)cc3)cn12` the value was “inactive”; for `COc1ccc(O)c(C(=O)c2cnc3onc(C(C)C)c3c2)c1`, “inactive”.
Take `Cn1cnc2c1c(=O)n(Cc1c(Cl)cccc1Cl)c(=O)n2C`: the max dye-equivalent concentration entry was “inactive”.
As to `CCSc1nc2c(c(=O)[nH]1)C(c1cccnc1)C(C(=O)OC(C)C)=C(C)N2` (stereo unspecified), the max dye-equivalent concentration is 10 nM (active).
For the compound `CCc1nnc(NC(=O)c2nc3nccc(C)n3n2)s1`, the max dye-equivalent concentration result is “inactive”.
For `CN(C(=O)COc1ccccc1)c1nnc(-c2ccncc2)s1` the value was “inactive”.
As to `O=C(c1ccco1)N1CCC2(CC1)CCN(c1ncccn1)CC2`, the max dye-equivalent concentration result is “inactive”.
In the case of `Cc1cccn2c(=O)c3cc(C(=O)N4COCC4(C)C)n(C)c3nc12`, the max dye-equivalent concentration was 970 nM (active).
As to `Cc1ccc(C(C(=O)NCc2ccco2)N(CC2CCCO2)C(=O)Cn2nnc3ccccc32)cc1` (stereo unspecified), the max dye-equivalent concentration result is “inactive”.
For `CCOc1ccc(C(C)C)cc1S(=O)(=O)n1nc(C)cc1C` the value was “inactive”.
On to `CC(C)OC(=O)c1cc(NC(=O)C2C3CCC(O3)C2C(=O)O)cc(C(=O)OC(C)C)c1` (stereo unspecified), for which the max dye-equivalent concentration was 14 nM (active).
For the compound `C=CCn1c(COc2ccccc2C)nnc1SCC(=O)O`, the max dye-equivalent concentration result is “inactive”.
The same measure for `CCOCCCN1C(=O)CN(C2CCCCC2)C(=O)C1c1ccc(OCC)c(OC)c1` (stereo unspecified): “inactive”; for `CCSc1nc(=S)n(CC)c(C)c1C(C)=O`: “inactive”; for `O=S(=O)(c1ccc(Sc2nnc3ccccn23)nc1)N1CCOCC1`: “inactive”.
Consider `COc1ccccc1CNc1cc(-c2ccccc2CN(C)C)ncn1`, for which the max dye-equivalent concentration result was “inactive”.
For `N#C/C(=C1\CCCN1)c1nc(-c2ccccc2)cs1` the value was “inactive”.
For `CSCC[C@H](NC(=O)NCc1cccs1)C(=O)O` the value was “inactive”.
As for `C=C(C)Cn1c(SCC(=O)NCc2ccco2)nc2sc3c(c2c1=O)CCC3`, the max dye-equivalent concentration entry was “inactive”.
On to `Cc1cc(Cl)c(S(=O)(=O)NCc2cccnc2)cc1OCC(N)=O`, for which the max dye-equivalent concentration result was “inactive”.
For `O=C(c1ccc([N+](=O)[O-])cc1)[C@@H](Br)[C@@H](Br)c1ccnc2ccccc12`, the max dye-equivalent concentration entry was “inactive”.
For `CNc1ncnc2ccc(-c3cccc(NS(C)(=O)=O)c3)cc12`, the max dye-equivalent concentration entry is “inactive”.
The same measure for `COc1ccc(NC(=O)c2c(C)oc3c2CCCC3)cc1`: “inactive”; for `COc1ccccc1NC(=O)C1=C(C)NC2=C(C(=O)CCC2)C1c1ccc(C)o1` (stereo unspecified): 16 nM (active).
With `CSc1ccc(-c2c(C#N)c(N)nc3c2c(C)nn3-c2ccccc2)cc1`, the max dye-equivalent concentration is 360 nM (active).
Regarding `COc1ccc(C)cc1NC(=O)c1[nH]c(C)c(C(C)=O)c1C`, the max dye-equivalent concentration result was “inactive”.
On to `Cc1nnc(SCC(=O)NCc2cccs2)[nH]c1=O`, for which the max dye-equivalent concentration result was “inactive”.
On to `COC(=O)c1sc(=S)n(-c2ccccc2)c1N`, for which the max dye-equivalent concentration entry was “inactive”.
The same measure for `Cc1cc(Cl)ccc1OCC(=O)Oc1c(Cl)c(Cl)c(Cl)c(Cl)c1Cl`: “inactive”; for `CCOc1ccccc1NC(=O)Nc1cc(OC)ccc1OC`: “inactive”; for `CCCCCC(=O)Nc1ccc2oc(-c3ccncc3)nc2c1`: 23 nM (active).
For `CC(=O)N1CCN(CCN=CC2=C(O)CC(C)(C)CC2=O)CC1`, the max dye-equivalent concentration entry was “inactive”.
The same measure for `Cc1ccc(C(=O)OCC(=O)NCc2ccc3c(c2)OCO3)s1`: “inactive”.
The same measure for `CCCCn1nnnc1NCc1cc(OC)c(OC)c(OC)c1`: “inactive”; for `Cn1c(Cc2csc(N)n2)nnc1SC/C=C/c1ccccc1`: “inactive”.
For `c1coc(CNc2ncnc3ccccc23)c1` the value was “inactive”; for `CCC1=C/C(=C\c2ccc3c(c2)OCO3)C(=O)S1`, “inactive”; for `Cc1c(NC(=O)C(C)OC(=O)c2cc3c4ccccc4n(C)c3s2)c(=O)n(-c2ccccc2)n1C` (stereo unspecified), 110 nM (active).
As for `Cc1noc(C)c1C(=O)OCC(=O)/C=C1\N(C)c2ccccc2C1(C)C`, the max dye-equivalent concentration was 150 nM (active).
The same measure for `COc1ccc(OCC(=O)N2CCN(C(=O)c3cccs3)CC2)cc1`: “inactive”; for `CCOc1nc(OCC)nc(-n2cc(-c3ccccc3)nn2)n1`: “inactive”.
For `c1ccc2[nH]c(NCCN3CCOCC3)nc2c1` the value was “inactive”; for `COC(=O)c1sc(NC(=O)c2ccc(OC)cc2OC)nc1C`, “inactive”.
As for `COC(=O)Nc1nc2ccc(Sc3ccccc3)cc2[nH]1`, the max dye-equivalent concentration is 14 nM (active).
The same measure for `Cc1nc2ccccc2cc1O`: 2300 nM (active); for `CC(=O)Nc1ccn(Cc2c(F)cccc2Cl)n1`: “inactive”.
For `CC(=O)c1cnc(Nc2nc(C)c3cc(C)ccc3n2)nc1C` the value was “inactive”.
Take `O=C1c2ccccc2C(O)N1Cc1ccccc1` (stereo unspecified): the max dye-equivalent concentration is 25 nM (active).
As to `O=C(CSc1n[nH]c(-c2cccnc2)n1)Nc1ccnc2ccccc12`, the max dye-equivalent concentration entry is “inactive”.
Consider `COC(=O)c1cn(CC(=O)NCc2cccs2)c2ccccc12`, for which the max dye-equivalent concentration result is “inactive”.
On to `CC(=O)OCc1cc(=O)n(C)c(=O)n1C`, for which the max dye-equivalent concentration result is “inactive”.
For `N#CCCN(CCC#N)c1nnc(-c2ccccc2)s1` the value was “inactive”; for `CCOC(=O)C1=C(CNC2CCCCC2)NC(=O)NC1c1cc(C)ccc1C` (stereo unspecified), “inactive”.
On to `Cc1ccc(S(=O)(=O)Cn2nnnc2CN2CCN(Cc3ccc4c(c3)OCO4)CC2)cc1`, for which the max dye-equivalent concentration entry is “inactive”.
For `COc1cccc(Nc2ncc3ncc(=O)n(C4CC4)c3n2)c1` the value was “inactive”.
`COc1ccccc1N1CCN(Cc2nnnn2CCc2ccccc2)CC1`: the max dye-equivalent concentration entry was “inactive”.
Regarding `CC(C)(C)NC(=O)NC(=O)COC(=O)Cn1c(C(F)(F)F)nc2ccccc21`, the max dye-equivalent concentration result was “inactive”.
